# Screening results deposited in PubChem by Broad Institute.
# F508del corr = CFTR F508del correction in bronchial cells; CFBE cells, YFP halide quenching; stimulated with forskolin plus potentiator P3; % fluorescence drop versus neutral controls; activity (quench increase), % at 7.58 µM; hit rate 0.36% among 350,000; AID 720511;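 active = mean added fluorescence quench of at least 8% versus neutral control, with both replicates also reaching 8%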;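 note: cells transiently co-express mutant CFTR-F508del with the halide-sensitive YFP; corrector assay measuring rescue of mutant channel to the surface after 24 h compound exposure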
# RAD54 inh = RAD54 (human) branch migration inhibition | RAD54 Holliday junction branch migration, FAM/BHQ fluorescence | Q92698 | hit rate 0.14% among 360,000 | AID 602329 | inhibition, % at 10.4 µM;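 active = mean normalized replicate activity at least 40 and at least half of replicates scoring 40 or more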;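 note: 0% = median of neutral control wells and 100% = median of positive control wells; inhibitors cause a drop in the FAM fluorescence signal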
# RAD52 inh = blocks human RAD52 DNA annealing | P43351 | recombinant RAD52 DNA annealing, FRET fluorescence | inhibition, % at 18.7 µM | hit rate 0.46% among 360,000;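 active = every replicate showing at least 50% inhibition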
# Target sequence (P43351 whole entry, looked up): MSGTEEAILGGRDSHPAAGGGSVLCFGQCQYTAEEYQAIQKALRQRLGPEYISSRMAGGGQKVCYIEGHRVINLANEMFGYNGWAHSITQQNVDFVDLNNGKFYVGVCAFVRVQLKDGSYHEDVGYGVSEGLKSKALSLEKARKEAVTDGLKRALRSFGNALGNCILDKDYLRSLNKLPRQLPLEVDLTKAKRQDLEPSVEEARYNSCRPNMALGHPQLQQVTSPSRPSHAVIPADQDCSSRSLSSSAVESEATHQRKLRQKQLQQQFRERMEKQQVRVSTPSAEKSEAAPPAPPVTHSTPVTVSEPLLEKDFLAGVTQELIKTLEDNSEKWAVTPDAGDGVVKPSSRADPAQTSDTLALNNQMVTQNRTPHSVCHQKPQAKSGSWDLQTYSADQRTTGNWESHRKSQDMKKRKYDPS
# LGR2 antag = inhibitors of bursicon-induced Drosophila LGR2 receptor cAMP signaling | HEK293 LGR2, CRE-luciferase, bursicon-stimulated, 4 h | inhibition, % at 9.99 µM | hit rate 0.35% among 380,000 | AID 720647;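 active = drop in luminescence signal, shown as inhibition above about 50% in the replicate tests, limit read from the data, passing the limit was not always enough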;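 note: agonist challenge used bursicon conditioned medium at about half maximal strength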
# GSIS activator = primary screen for activators of insulin secretion dependent on glucose, INS-1E cells, GLuc reporter luminescence | INS-1E GLuc reporter insulin secretion, 2-3 h | activation, % at 16.6 µM | hit rate 0.61% among 370,000;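 active = lowest replicate activation of at least 40%, so every replicate reaches that level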;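 note: 0% = median of neutral control wells and 100% = median of IBMX positive control wells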
# EWS-Fli block = inhibitors of EWS/Fli oncoprotein transcriptional activity. A673 NR0B1-luciferase reporter, viability-normalised. inhibition, % at 12.6 µM. hit rate 0.67% among 350,000. AID 651661;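 active = mean inhibition of at least 50% after viability correction, with every replicate also passing that limit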;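 note: firefly luciferase signal divided by Alamar Blue viability fluorescence both relative to DMSO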
# * marks the source's active call; other numbers are inactive results; ? = inconclusive; . = not tested or not shown. Shown are actives, neighbours in structure and some others; about 1.8% of the full set was active somewhere.
SMILES,F508del corr,RAD54 inh,RAD52 inh,LGR2 antag,GSIS activator,EWS-Fli block
C=CCn1c(N)cc(=O)nc1SCC(=O)Nc1ccc(C(=O)OC)cc1,-2.1,-0.9,-3.9,8.4,9.5,-1.2
C/C(N)=C(/C#N)C(=O)COC(=O)CC12CC3CC(CC(C3)C1)C2,.,-6.2,.,.,.,.
COc1ccc(-n2c(-c3ccc(Br)cc3)c[n+]3c2CCc2ccccc2-3)cc1,1.9,.,10.9,9.9,-38.2,11.2
O=C(OCc1c(-c2ccccc2)ncc2ccccc12)c1ccc(Br)cc1,2.6,-8.5,-5.8,-20.8,24.5,-7.8
CCCCOC(=O)C1=C(C)Nc2ncnn2C1c1ccc(OC)c(OC)c1 (stereo not drawn),.,5.5,.,.,.,.
O=C(Nc1ncnc2sc3c(c12)CCCCC3)c1ccc(F)cc1,.,-1.3,.,.,.,.
c1ccc(-c2nc(NCC3CC3)nc3ccsc23)cc1,-1.7,-5.9,-36.8,-13.4,77.7*,-3.2
Cn1cnc([N+](=O)[O-])c1NC(C)(C)C,.,-3.5,.,.,.,.
CC(=O)C1=C(NC(=O)c2ccc(C(F)(F)F)cc2)C[C@@H]2[C@H]1C2(C)C,-1.8,2.1,-13.0,-0.7,-10.2,6.0
N#CC(C#N)=C(Nc1ccc(F)cc1)SCc1cccc(F)c1,.,.,.,52.6*,-30.9,.
O=C1/C(=C/c2ccncc2)CCC/C1=C\c1ccncc1,-10.9,11.3,-13.3,95.3*,-23.9,70.5*
CCOc1ccc(C(=O)N/N=C/c2ccc(-c3ccc(S(=O)(=O)Nc4ncccn4)cc3)o2)cc1,.,.,.,-16.5,28.2,.
CCC1(c2ccccc2)NC(=O)N(CC(=O)Nc2cc(Cl)ccc2N2CCN(C)CC2)C1=O (stereo not drawn),2.5,6.8,26.2,-1.3,11.6,12.7
COc1ccc(CNC(=O)c2cc(-c3ccc(OC)c(OC)c3)on2)cc1,.,-2.8,.,.,78.0*,.
CC(=O)Oc1c(C)cc(Cl)cc1C(=O)Nc1ccc([N+](=O)[O-])cc1Cl,13.4*,.,-10.0,-30.0,27.1,-12.0
Cc1ccc(SC(C)C(=O)Nc2ccccc2C(=O)N2CCOCC2)cc1 (stereo not drawn),.,9.0,.,.,.,.
CNC(=S)N/N=C/c1ccc(-c2cccc(C(=O)O)c2)o1,-2.2,.,-23.6,65.1*,8.1,11.7
CCCCCc1ccc(OCCC[n+]2ccccc2)c(CCCCC)c1,?,.,44.0,14.5,191.9*,38.4
COc1ccc(-c2ccc(CN3C(CC(C)C)C(=O)N(Cc4cn(CC5CCCCC5)nn4)CCS3(=O)=O)cc2)cc1OC (stereo not drawn),-1.7,1.1,5.1,10.2,-3.1,-0.5
N#C[C@@H]1[C@H](c2ccc(C#Cc3ccccc3F)cc2)[C@@H](CO)N1C(=O)C1CCCC1,2.4,.,-175.2,66.1*,8.3,2.3
N#C/C(=C/c1cn(-c2ccccc2)nc1-c1cccc(OCc2ccc(F)cc2)c1)C(=O)NCCCn1ccnc1,.,.,.,9.6,-4.7,.
O=C(Nc1ccc(F)cc1)Nc1cc(OCC(F)(F)F)cc(OCC(F)(F)F)c1,.,.,.,34.2,127.6*,.
NC(=O)C1CCN(c2nc(-c3cccc(N)c3)cs2)CC1,-5.0,4.1,.,-60.0,2.1,-137.6
COc1ccccc1C#Cc1ccc([C@H]2[C@H](C#N)N(C(=O)C3CCCCC3)[C@H]2CO)cc1,-0.5,.,-6.4,82.6*,-1.0,-5.6
Cc1ccc(SCC(=O)OCC(=O)N(CC(C)C)c2c(N)n(Cc3ccccc3)c(=O)[nH]c2=O)c(C)c1,0.8,7.1,-9.7,3.4,-27.1,0.8
SMILES,F508del corr,RAD54 inh,RAD52 inh,LGR2 antag,GSIS activator,EWS-Fli block
COc1ccc(CCN2C(=O)C=CC2=O)cc1OC,0.4,.,-18.1,0.9,205.2*,25.4
Cc1ccc(N=C2NC(=O)/C(=C/c3cccn3C)S2)c(C)c1,0.0,.,-24.9,-13.5,1.8,-3.7
COc1ccc(NC(=O)Nc2ccc3c(c2)C(=O)N([C@@H](C)CO)C[C@@H](C)[C@@H](CN(C)Cc2ccccc2)OCCCC[C@@H](C)O3)cc1,0.3,-0.1,53.3*,-0.2,-17.0,-0.5
COc1ccc(/C=N/NC(=S)Nc2ccccc2)cc1,-3.4,.,-9.1,-82.9,2.6,-36.9
COc1cccc(/C=N/NC(=O)C(=O)Nc2ccccc2OC(F)(F)C(F)F)c1O,15.0*,.,-1.7,16.9,-6.2,10.9
COCCCNc1nnc(Cc2ccc(Cl)cc2)c(=O)[nH]1,10.5*,2.5,0.1,15.8,9.8,58.4*
O=C(c1cc(-c2cccc(Cl)c2)nc2ccccc12)N1CCCC1,3.6,-7.9,-25.5,-2.9,7.4,-0.3
CC(=O)NC(c1ccco1)c1ccc2cccnc2c1O (stereo not drawn),.,-3.3,-24.6,19.7,1.6,.
Cc1cc(Br)cc(Cl)c1OC(=O)c1cnccn1,-3.3,-11.3,-12.1,7.6,5.1,2.1
O=C(CCc1ccccc1)N/N=C/c1cccc([N+](=O)[O-])c1,-4.7,.,0.4,19.6,-13.2,1.7
COc1ccc(C(=O)c2cc([N+](=O)[O-])ccc2N2CCN(C)CC2)cc1,16.1*,.,-8.5,3.2,-1.4,45.3
COc1ccccc1NC(=O)N1CC[C@H]2[C@@H]1c1cc(C#Cc3ccc(F)cc3)ccc1N(C)[C@H]2CO,-2.6,-1.9,74.4*,12.6,5.6,0.0
CN(C)c1ccc2c(c1)[C@@H]1C[C@@H](CC(=O)NCCN3CCCCC3)O[C@H](CO)[C@@H]1O2,1.2,55.3*,31.6,-3.6,23.0,-1.0
Cc1noc(NS(=O)(=O)c2ccc(N/C=C\C(=O)c3ccccc3)cc2)c1C,11.9*,.,-21.6,-11.4,2.1,-9.2
CCCCC(=O)Nc1ccc(C(=O)NNC(=O)c2ccc(C)c(Br)c2)cc1,.,13.4,.,-0.3,63.8*,.
COCCNC(=O)CCCn1c(=O)c2ccccc2n(Cc2ccccc2C#N)c1=O,-1.4,2.8,-12.9,-5.6,54.2*,-47.2
N#C[C@@H]1[C@H](c2ccc(C#CC3CCCCC3)cc2)[C@@H](CO)N1C(=O)c1cccc(F)c1,0.2,-18.0,-32.4,64.8*,2.8,35.5
